Measured values as given in PubChem BioAssay (EPA / NIEHS).
Records with an inconclusive call do not appear. Active and inactive are the calls of the source. Rule for the calls, unless noted: active = hit-call score of the fitted dose curve at least 0.9, where 1 is the maximum; inactive = score below 0.9.

Experiments:
[1] = ATG_CMV_CIS: Attagene CIS-FACTORIAL HepG2 Assay for human CMV (Internal Marker) (AID 2282928); settings: HepG2 CMV promoter reporter, transcription factor profiling; actives raise or lower the signal;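 note: endpoint acts as a background internal control marker rather than a target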
Outline: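 24 h chemical treatment, HepG2 with transient multi-reporter transfection; RNA → oligo(dT) RT → PCR → 6-FAM extension → HpaI digest → CE fluorescence. Bidirectional fit, DMSO negative control.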

[2] = ATG_DR4_LXR_CIS: Attagene CIS-FACTORIAL HepG2 Assay for human Liver X Receptor (LXR), DR4 submotif (AID 2282929); settings: HepG2 Attagene DR4 cis-reporter, mRNA transcription; actives raise or lower the signal
Outline: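 Measures endogenous transcription factor activity via a DR4-driven reporter transcript in human HepG2 cells. Compounds incubated 24 h; mRNA quantified by RT-PCR and capillary electrophoresis, analysed as gain or loss of signal versus DMSO.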

[3] = target: Transcription factor E2F1 (Homo sapiens) (UniProt Q01094); experiment: ATG_E2F_CIS: Attagene CIS-FACTORIAL HepG2 Assay for human E2F Transcription Factor 1 (AID 2282935); settings: HepG2 Attagene cis-reporter, E2F reporter RNA transcripts; actives raise or lower the signal
Outline: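 In this cis-factorial format, endogenous factor activity drives transfected reporters in HepG2; transcripts collected at 24 h are quantified by fluorescence after RT-PCR and capillary separation.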

[4] = target: Hepatocyte nuclear factor 3-beta (Homo sapiens) (UniProt Q9Y261); experiment: ATG_FoxA2_CIS: Attagene CIS-FACTORIAL HepG2 Assay for human Forkhead box A2 (FOXA2) (AID 2282942); settings: HepG2 cis-reporter transcription factor activity, 24 h; actives raise or lower the signal
Outline: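 In transiently transfected human HepG2 cells, promoter-driven reporter mRNA levels after 24 h chemical exposure are determined via RT-PCR with capillary electrophoresis. DMSO serves as baseline for bidirectional fitting.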

[5] = ATG_ISRE_CIS: Attagene CIS-FACTORIAL HepG2 Assay for human Interferon Regulatory Factor 1 (IRF1) binding to an Interferon-Stimulated Response Element (ISRE) (AID 2282948); settings: HepG2 ISRE cis-reporter (Attagene), mRNA transcription readout; actives raise or lower the signal
Outline: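 Multiplexed mRNA reporter readout in human liver HepG2 cells: cis-element-driven reporters transfected, compound added for 24 h, transcripts amplified, fluorescently labelled and sized by capillary electrophoresis; curve fitting bidirectional against DMSO.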

[6] = target: Hypoxia-inducible factor 1-alpha (Homo sapiens) (UniProt Q16665); experiment: ATG_HIF1a_CIS: Attagene CIS-FACTORIAL HepG2 Assay for human Hypoxia Inducible Factor 1 (HIF1A) (AID 2282951); settings: HepG2 Attagene cis-factorial HIF1a reporter transcription; actives raise or lower the signal
Outline: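 In this multiplexed cell assay, HepG2 cells bearing transfected cis reporters are dosed for 24 h and reporter mRNA is read by RT-PCR plus capillary electrophoresis; signal increases and decreases are both scored against DMSO.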

[7] = target: Hepatocyte nuclear factor 6 (Homo sapiens) (UniProt Q9UBC0); experiment: ATG_HNF6_CIS: Attagene CIS-FACTORIAL HepG2 Assay for human Hepatocyte Nuclear Factor 6 (HNF6) (AID 2282952); settings: HepG2 Attagene cis-factorial HNF6 reporter transcription; actives raise or lower the signal
Outline: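 Endogenous transcription factor activity in human HepG2 liver cells was captured through cis-regulated reporter constructs. After 24 h treatment, reporter mRNA was measured by RT-PCR with capillary electrophoresis, and activity was fitted in both directions relative to DMSO.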

[8] = target: Heat shock factor protein 1 (Homo sapiens) (UniProt Q00613); experiment: ATG_HSE_CIS: Attagene CIS-FACTORIAL HepG2 Assay for human Heat Shock Transcription Factor 1 (HSE) (AID 2282953); settings: HepG2 HSE cis-reporter, Attagene RNA transcription; actives raise or lower the signal
Outline: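 Liver-derived HepG2 cells carry transiently introduced multiple reporter units governed by cis promoters. Reporter RNA measured 24 h post-dose through reverse transcription, PCR amplification, fluorescent labelling and capillary electrophoresis, normalised to DMSO.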

[9] = ATG_RORE_CIS: Attagene CIS-FACTORIAL HepG2 Assay for human RAR-related Orphan Receptor Element (RORE) (AID 2282959); settings: HepG2 Attagene cis-factorial RORE reporter, mRNA; actives raise or lower the signal
Outline: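 Fluorescence intensity of reporter-specific cDNA fragments, separated by capillary electrophoresis, gives the signal. Source: HepG2 liver cells transiently transfected with cis-element reporters and exposed 24 h; DMSO-normalized bidirectional fit.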

[10] = ATG_Sox_CIS: Attagene CIS-FACTORIAL HepG2 Assay for human SRY-box transcription factor (SOX) (AID 2282960); settings: HepG2 Attagene cis-factorial SOX reporter, mRNA; actives raise or lower the signal
Outline: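 After 24 h of chemical treatment, transfected HepG2 reporter cells are lysed for total RNA. Transcript levels come from RT-PCR with labelled primer extension and capillary electrophoresis, analysed bidirectionally versus DMSO.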

[11] = ATG_TGFb_CIS: Attagene CIS-FACTORIAL HepG2 Assay for human Transforming Growth Factor (TGF) (AID 2282967); settings: HepG2 Attagene CIS TGFb reporter, mRNA transcription; actives raise or lower the signal
Outline: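 Liver HepG2 line, cis-factorial reporter panel, 24 h dosing. Quantitation: RT-PCR products labeled with 6-FAM, cut with HpaI, resolved by capillary electrophoresis; DMSO-referenced bidirectional analysis.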

[12] = ATG_VDRE_CIS: Attagene CIS-FACTORIAL HepG2 Assay for human Vitamin D Receptor Element (VDRE) (AID 2282968); settings: HepG2 VDRE cis-reporter transcription, actives raise or lower the signal
Outline: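 Transfected HepG2 reporter cells, chemical treatment 24 h. RNA isolated, cDNA amplified with reporter-specific primers, products analysed by capillary electrophoresis. Endpoint fitted in both directions versus DMSO.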

[13] = ATG_M_06_TRANS: Attagene TRANS-FACTORIAL HepG2 Assay for M06 Transcription Factor (Internal Marker) (AID 2282983; active = hit-call score of the fitted dose curve at least 0.9, where 1 is the maximum); settings: HepG2 Attagene TRANS M06 internal marker reporter
Outline: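 Human liver HepG2 cells bearing transiently transfected chimeric NR-GAL4 reporter units were treated with chemicals for 24 h. Total RNA was reverse-transcribed, reporter sequences amplified and labelled, then quantified by capillary electrophoresis. Activity was fitted upward relative to DMSO.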

[14] = ATG_NFI_CIS: Attagene CIS-FACTORIAL HepG2 Assay for human Nuclear Factor I (NFI) (AID 2282989); settings: HepG2 cis-regulatory reporter, NFI response element transcription; actives raise or lower the signal
Outline: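 Transfected HepG2 liver cells, exposed 24 h, supplied total RNA for oligo(dT) reverse transcription and reporter-specific PCR. Labelled, HpaI-cut fragments were sized by capillary electrophoresis; DMSO set the baseline for bidirectional fitting.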

[15] = target: Myc proto-oncogene protein (Homo sapiens) (UniProt P01106); experiment: ATG_Myc_CIS: Attagene CIS-FACTORIAL HepG2 Assay for human Myelocytomatosis (Myc) Proto-Oncogene Transcription Factor (AID 2282990); settings: HepG2, Attagene cis-reporter transcription factor activity; actives raise or lower the signal
Outline: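 DMSO-normalised, bidirectionally fitted reporter mRNA signal. HepG2 cells transfected with cis reporter constructs, treated 24 h; transcripts detected by RT-PCR, 6-FAM primer extension and CE.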

[16] = ATG_NRF2_ARE_CIS: Attagene CIS-FACTORIAL HepG2 Assay for human Nuclear Factor Erythroid 2 Related Factor 2 (NFR2) response to Antioxidant Response Elements (ARE) (AID 2282992); settings: HepG2 Attagene ARE/NRF2 reporter, transcription factor activity; actives raise or lower the signal;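 for AC50: reporter mRNA level measured by RT-PCR and capillary electrophoresis fluorescence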
Outline: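 Endogenous transcription factor activity in human liver HepG2 cells is tracked via a cis-element-driven reporter within a multiplexed set. mRNA induction is read by RT-PCR and capillary electrophoresis after 24 h, with DMSO as baseline.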

[17] = target: Cellular tumor antigen p53 (Homo sapiens) (UniProt P04637); experiment: ATG_p53_CIS: Attagene CIS-FACTORIAL HepG2 Assay for human p53 Transcription Factor (AID 2282994); settings: HepG2 p53 cis-element reporter, Attagene mRNA; actives raise or lower the signal
Outline: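 Steps: transfect HepG2 with multiplexed cis reporter constructs; dose chemicals 24 h; extract RNA, reverse-transcribe, PCR-amplify reporter sequences; FAM-label, HpaI-digest, resolve fragments by CE. Activity fitted both directions relative to DMSO.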

[18] = target: Nuclear receptor subfamily 1 group I member 2 (Homo sapiens) (UniProt O75469); experiment: ATG_PXR_TRANS: Attagene TRANS-FACTORIAL HepG2 Assay for human Pregnane X Receptor (PXR) (AID 2283008; active = hit-call score of the fitted dose curve at least 0.9, where 1 is the maximum)
Outline: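 HepG2 transfected (FuGene 6) with GAL4-UAS reporter units + PXR-Gal4 chimera; dosed 24 h. Total RNA → oligo(dT) RT → PCR → 6-FAM primer extension → HpaI cut → CE. Gain-of-signal vs DMSO.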

[19] = ATG_M_19_CIS: Attagene CIS-FACTORIAL HepG2 Assay for M19 Transcription Factor (Internal Marker) (AID 2282939); settings: HepG2 Attagene CIS-FACTORIAL M19 internal marker reporter; actives raise or lower the signal
Outline: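 Chemical-treated HepG2 (24 h) with MRTU constructs; reporter transcripts detected by fluorescent RT-PCR fragment analysis on capillary electrophoresis. Internal background marker, DMSO as baseline.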

[20] = ATG_TA_CIS: Attagene CIS-FACTORIAL HepG2 Assay for human TA Basal Promoter (AID 2282964); settings: HepG2 Attagene CIS-factorial TA basal promoter reporter; actives raise or lower the signal
Outline: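 Background internal-marker endpoint from a 52-component HepG2 cis-reporter panel. Cells treated 24 h; reporter transcripts quantified via RT-PCR and CE fluorescence against DMSO baseline.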

Measured: AC50

Myc proto-oncogene protein (Homo sapiens), sequence (P01106 whole entry, looked up): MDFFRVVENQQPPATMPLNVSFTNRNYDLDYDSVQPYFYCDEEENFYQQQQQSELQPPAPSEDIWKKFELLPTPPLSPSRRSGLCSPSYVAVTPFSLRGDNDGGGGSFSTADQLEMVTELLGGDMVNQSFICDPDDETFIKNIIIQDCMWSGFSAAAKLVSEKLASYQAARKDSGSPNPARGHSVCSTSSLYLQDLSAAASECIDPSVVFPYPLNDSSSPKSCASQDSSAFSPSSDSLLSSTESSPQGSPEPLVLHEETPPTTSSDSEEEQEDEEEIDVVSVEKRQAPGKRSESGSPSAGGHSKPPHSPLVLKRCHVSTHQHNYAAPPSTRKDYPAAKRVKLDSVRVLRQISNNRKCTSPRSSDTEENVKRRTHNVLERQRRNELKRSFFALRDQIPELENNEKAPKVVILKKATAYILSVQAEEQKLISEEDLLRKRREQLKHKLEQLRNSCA
Transcription factor E2F1 (Homo sapiens), sequence (Q01094 whole entry, looked up): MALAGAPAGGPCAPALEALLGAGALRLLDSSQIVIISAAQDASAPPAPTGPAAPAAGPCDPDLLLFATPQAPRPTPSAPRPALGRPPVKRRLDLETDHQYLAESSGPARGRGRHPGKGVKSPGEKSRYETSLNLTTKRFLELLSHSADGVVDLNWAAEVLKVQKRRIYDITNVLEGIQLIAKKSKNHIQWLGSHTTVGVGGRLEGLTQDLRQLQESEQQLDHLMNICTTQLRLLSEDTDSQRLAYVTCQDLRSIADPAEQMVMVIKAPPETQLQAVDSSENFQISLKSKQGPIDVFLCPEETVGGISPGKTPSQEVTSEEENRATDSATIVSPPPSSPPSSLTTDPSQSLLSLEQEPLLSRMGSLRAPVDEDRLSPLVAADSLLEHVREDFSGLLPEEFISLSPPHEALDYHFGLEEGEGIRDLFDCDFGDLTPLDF
Hepatocyte nuclear factor 3-beta (Homo sapiens), sequence (Q9Y261 whole entry, looked up): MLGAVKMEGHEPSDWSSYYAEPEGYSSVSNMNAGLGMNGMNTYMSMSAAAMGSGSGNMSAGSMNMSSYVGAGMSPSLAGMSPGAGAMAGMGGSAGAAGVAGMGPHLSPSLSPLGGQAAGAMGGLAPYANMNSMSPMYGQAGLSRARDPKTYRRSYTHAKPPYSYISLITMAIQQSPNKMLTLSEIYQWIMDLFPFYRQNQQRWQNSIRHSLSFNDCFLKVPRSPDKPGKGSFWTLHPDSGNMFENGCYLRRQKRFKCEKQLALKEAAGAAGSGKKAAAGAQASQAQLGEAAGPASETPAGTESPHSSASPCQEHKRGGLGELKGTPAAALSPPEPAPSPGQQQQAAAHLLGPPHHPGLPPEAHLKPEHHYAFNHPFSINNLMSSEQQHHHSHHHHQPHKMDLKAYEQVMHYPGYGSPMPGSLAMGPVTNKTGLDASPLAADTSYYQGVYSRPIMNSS
Hypoxia-inducible factor 1-alpha (Homo sapiens), sequence (Q16665 whole entry, looked up): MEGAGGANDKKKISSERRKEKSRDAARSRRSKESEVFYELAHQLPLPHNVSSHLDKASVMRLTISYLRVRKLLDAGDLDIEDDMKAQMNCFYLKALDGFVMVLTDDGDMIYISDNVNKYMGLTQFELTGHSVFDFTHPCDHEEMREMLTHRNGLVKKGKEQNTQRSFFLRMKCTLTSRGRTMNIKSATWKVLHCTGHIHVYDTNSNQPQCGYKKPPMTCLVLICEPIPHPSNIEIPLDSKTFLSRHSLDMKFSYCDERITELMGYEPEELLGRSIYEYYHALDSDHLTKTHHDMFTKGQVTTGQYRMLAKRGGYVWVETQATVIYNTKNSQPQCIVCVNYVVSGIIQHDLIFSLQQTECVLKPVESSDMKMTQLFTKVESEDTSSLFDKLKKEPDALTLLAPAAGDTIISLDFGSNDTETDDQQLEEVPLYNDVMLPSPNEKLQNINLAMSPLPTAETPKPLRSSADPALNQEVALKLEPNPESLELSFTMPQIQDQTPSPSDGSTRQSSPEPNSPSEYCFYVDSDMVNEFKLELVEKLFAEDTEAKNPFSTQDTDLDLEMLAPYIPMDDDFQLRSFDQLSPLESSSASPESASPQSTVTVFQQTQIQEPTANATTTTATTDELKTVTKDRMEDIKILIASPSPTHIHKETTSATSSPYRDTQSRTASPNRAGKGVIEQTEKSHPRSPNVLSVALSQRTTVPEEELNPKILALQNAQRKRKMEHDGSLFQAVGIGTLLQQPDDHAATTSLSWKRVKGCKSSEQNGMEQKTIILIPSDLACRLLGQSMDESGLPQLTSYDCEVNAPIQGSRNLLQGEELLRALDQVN
Cellular tumor antigen p53 (Homo sapiens), sequence (P04637 whole entry, looked up, the tested form may be a part): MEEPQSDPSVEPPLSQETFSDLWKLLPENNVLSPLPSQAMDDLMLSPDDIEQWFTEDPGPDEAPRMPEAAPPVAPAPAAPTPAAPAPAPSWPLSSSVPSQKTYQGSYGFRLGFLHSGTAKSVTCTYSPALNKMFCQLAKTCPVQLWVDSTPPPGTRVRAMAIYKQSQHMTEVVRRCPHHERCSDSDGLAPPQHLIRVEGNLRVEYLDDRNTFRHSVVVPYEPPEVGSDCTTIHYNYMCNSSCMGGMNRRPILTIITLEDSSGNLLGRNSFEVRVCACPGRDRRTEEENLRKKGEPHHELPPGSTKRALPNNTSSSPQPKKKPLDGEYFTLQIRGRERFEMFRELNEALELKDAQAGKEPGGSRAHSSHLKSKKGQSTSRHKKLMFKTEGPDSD
Hepatocyte nuclear factor 6 (Homo sapiens), sequence (Q9UBC0 whole entry, looked up): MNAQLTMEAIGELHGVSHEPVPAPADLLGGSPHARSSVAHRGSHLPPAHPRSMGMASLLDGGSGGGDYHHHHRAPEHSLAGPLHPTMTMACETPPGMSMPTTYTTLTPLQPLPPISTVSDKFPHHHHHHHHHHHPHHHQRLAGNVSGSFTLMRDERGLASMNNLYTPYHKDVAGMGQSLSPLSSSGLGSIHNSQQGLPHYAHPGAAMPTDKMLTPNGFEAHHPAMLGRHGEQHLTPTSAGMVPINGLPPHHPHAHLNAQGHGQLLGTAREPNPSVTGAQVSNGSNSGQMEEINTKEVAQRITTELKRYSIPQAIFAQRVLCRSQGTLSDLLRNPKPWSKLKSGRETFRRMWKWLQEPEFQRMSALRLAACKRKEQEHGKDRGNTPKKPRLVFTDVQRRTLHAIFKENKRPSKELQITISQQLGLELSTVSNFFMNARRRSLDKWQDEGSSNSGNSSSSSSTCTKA
Heat shock factor protein 1 (Homo sapiens), sequence (Q00613 whole entry, looked up): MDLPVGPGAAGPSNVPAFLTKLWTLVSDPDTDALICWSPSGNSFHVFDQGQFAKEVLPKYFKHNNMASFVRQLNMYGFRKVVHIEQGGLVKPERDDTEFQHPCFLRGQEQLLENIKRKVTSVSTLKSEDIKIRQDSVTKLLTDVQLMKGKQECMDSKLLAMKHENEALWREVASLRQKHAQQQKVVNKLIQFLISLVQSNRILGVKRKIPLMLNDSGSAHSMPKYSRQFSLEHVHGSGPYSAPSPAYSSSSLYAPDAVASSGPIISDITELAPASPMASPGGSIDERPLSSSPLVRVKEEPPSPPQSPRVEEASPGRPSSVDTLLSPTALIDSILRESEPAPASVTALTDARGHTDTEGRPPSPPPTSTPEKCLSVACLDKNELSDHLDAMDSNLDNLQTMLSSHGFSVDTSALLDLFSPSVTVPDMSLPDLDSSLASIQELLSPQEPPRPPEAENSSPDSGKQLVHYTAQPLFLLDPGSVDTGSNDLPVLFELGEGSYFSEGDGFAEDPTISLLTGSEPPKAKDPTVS
Nuclear receptor subfamily 1 group I member 2 (Homo sapiens), sequence (O75469 whole entry, looked up, the tested form may be a part): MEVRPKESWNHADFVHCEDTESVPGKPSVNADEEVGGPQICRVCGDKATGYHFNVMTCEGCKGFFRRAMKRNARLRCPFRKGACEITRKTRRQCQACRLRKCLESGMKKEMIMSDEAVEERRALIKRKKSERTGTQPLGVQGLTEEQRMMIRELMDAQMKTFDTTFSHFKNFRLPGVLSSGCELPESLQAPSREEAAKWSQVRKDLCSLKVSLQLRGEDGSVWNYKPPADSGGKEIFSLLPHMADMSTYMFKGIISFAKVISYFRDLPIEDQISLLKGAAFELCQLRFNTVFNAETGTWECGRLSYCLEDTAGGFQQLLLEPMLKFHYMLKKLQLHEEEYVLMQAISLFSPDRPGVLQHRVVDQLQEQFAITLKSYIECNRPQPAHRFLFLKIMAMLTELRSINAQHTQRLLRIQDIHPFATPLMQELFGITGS

CC/C=C\CCCCCO
not listed: [19] | [20]
inactive: all other assays above

CCCCCCCCCCC1CO1 (stereo not given)
active: [20] 153 µM | [16] 128 µM
not listed: [13]
inactive: all other assays above

CC1=C(CC=O)C(C)(C)CCC1
active: [16] 30.2 µM | [18] 1.38 µM
not listed: [10]
inactive: all other assays above

COC(OC)C(C)c1ccccc1 (stereo not given)
not listed: [3] | [19]
inactive: all other assays above

C=CN1CCCCCC1=O
not listed: [5] | [13]
inactive: all other assays above

CN(C)CCC(c1ccc(Cl)cc1)c1ccccn1 (stereo not given)
active: [5] 125 µM
not listed: [4] | [6] | [7] | [10] | [12] | [20]
inactive: all other assays above

CCCCn1cc[n+](C)c1
not listed: [8] | [12] | [17] | [20]
inactive: all other assays above

CC(C)n1c(/C=C/[C@@H](O)C[C@@H](O)CC(=O)O)c(-c2ccc(F)cc2)c2ccccc21
active: [9] 55.3 µM | [17] 26 µM
not listed: [5] | [7] | [10] | [12] | [14] | [16] | [20]
inactive: all other assays above
